Source: PubChem
TRHR ag = qHTS for Small Molecule Agonists and Allosteric Enhancers of Human TRH Receptor: Primary Screen for Agonists | hit rate 0.18% among 360,000 | activation, % at 2 µM | TRHR cells, calcium flux fluo-8, FDSS agonist mode; further: 0% is about no effect
Target sequence (P34981 whole entry, looked up): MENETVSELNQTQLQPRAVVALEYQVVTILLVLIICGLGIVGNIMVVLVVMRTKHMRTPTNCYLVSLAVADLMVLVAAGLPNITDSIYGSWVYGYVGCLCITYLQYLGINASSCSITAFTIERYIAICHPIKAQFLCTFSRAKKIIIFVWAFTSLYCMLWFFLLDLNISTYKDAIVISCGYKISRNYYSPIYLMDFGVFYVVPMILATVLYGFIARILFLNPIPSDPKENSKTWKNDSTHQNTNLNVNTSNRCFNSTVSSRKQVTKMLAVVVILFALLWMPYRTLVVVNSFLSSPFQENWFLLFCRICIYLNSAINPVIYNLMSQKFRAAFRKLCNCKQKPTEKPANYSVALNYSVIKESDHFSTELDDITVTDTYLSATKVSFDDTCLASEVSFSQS
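Agonist-mode FDSS calcium read (Ex 480/Em 530, 1 s cycles) in 1536-well TRHR cells with fluo-8 dye, after 10-cycle baseline and 23 nL compound addition; TRH at EC20 (10 nM final) added afterwards for the enhancer phase.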
D1 potentiator = Potentiators of Human D1 Dopamine Receptor: qHTS; D(1A) dopamine receptor (Homo sapiens), P21728; HEK293 TREx D1 cells, calcium flux, dopamine EC20 potentiation; potentiation, % at 10 µM; hit rate 0.036% among 360,000; AID 504651, 2011; in the data active means potentiation above about 30%; further: 0% is about no effect
D1 ag = Allosteric Agonists of the Human D1 Dopamine Receptor: qHTS | D(1A) dopamine receptor (Homo sapiens), P21728 | HEK293 T-REx D1 cells, calcium flux, agonist mode | activation, % at 2 µM | hit rate 1% among 360,000 | AID 504660, 2011; further: 0% is about no effect
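Tetracycline-induced HEK293 TREx D1 cells, force-coupled to calcium signalling, were dye-loaded with a no-wash calcium kit. Compound was pin-added after a 10 s baseline. Fluorescence was read kinetically at 1 cycle/s for 180 s, with calcium rises flagged as agonism.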
D1 antagonist = Antagonist of Human D 1 Dopamine Receptor: qHTS; HEK293 TREx D1 cells, calcium flux, dopamine EC80; stronger effect = lower value; activity change, negative = inhibition, % at 10 µM; hit rate 3.2% among 360,000; AID 504652, 2011; in the data active means activity change below about -30%; further: on the % scale 0 is the no-effect control and ±100 the full control effect
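After overnight tetracycline induction at 30 C, force-coupled D1 HEK293 cells took up a no-wash calcium dye at room temperature. Compounds were added and monitored 180 s, and the response to EC80 dopamine was then recorded.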
TRHR PAM = qHTS for Small Molecule Agonists and Allosteric Enhancers of Human TRH Receptor: Primary Screen for Enhancers. Thyrotropin-releasing hormone receptor (Homo sapiens), P34981. TRHR cells, fluo-8 calcium fluorescence, EC20 TRH enhancement. enhancement, % at 2 µM. hit rate 0.66% among 360,000. AID 493056, 2011; in the data active means enhancement above about 30%; further: 0% is about no effect
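Enhancer read-out: after compound pinning and an initial kinetic agonist-mode read, an EC20 of TRH (10 nM final) was injected and fluo-8 calcium signal (Ex 480/Em 530) followed at 1 s/cycle for 100 cycles in TRHR-expressing cells.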
Numbers without * were called inactive; x = no result given. An excerpt weighted towards active compounds, which were near 4.6% of everything screened. Unless noted, no stated cut-off is given here; in the data, active means activation above about 30%; inactive means the rest.

SMILES	TRHR ag	D1 potentiator	D1 ag	D1 antagonist	TRHR PAM
CCc1ccccc1NC(=O)c1cnc(N2CCCCC2)c2ccccc12	0	-5	1	24	3
C=CCn1c(SCC(=O)NC2CCCCC2)nnc1-c1ccccn1	0	-7	3	-32*	0
CCOC(=O)CN(c1ccccn1)S(=O)(=O)c1ccccc1	1	4	3	10	-1
O=[N+]([O-])c1ccccc1S(=O)(=O)N1CCN(S(=O)(=O)c2ccc3c(c2)OCCO3)CC1	0	-3	1	-31*	0
CCOC(=O)c1scc(-c2ccc(C)cc2)c1S(=O)(=O)Nc1ccc(OC)c(Cl)c1	-1	-6	10	-3	0
CCCn1c(=O)n(-c2ccccc2Cl)c(=O)c2sc3ccccc3c21	0	-2	1	3	-4
Cc1cc2c(s1)c1cnn(Cc3c(F)cc(F)cc3F)c(=O)c1n2C	0	3	0	4	-2
O=C(CSc1nc2c([nH]c3ccccc32)c(=O)n1-c1ccccc1)Nc1ccccc1C(F)(F)F	0	1	0	-8	-2
Cc1ccc(SC(C)C(=O)N2CCCC2)cc1 (stereo not drawn)	0	-7	0	-35*	-5
COc1ccc(Cn2c(=O)[nH]c3cc(C(=O)N4CCN(Cc5ccccc5)CC4)ccc3c2=O)cc1	0	-4	4	-12	-1
O=C(CN1C(=O)C2CCCCN2c2ccc(C(=O)N3CCCC3)cc21)NCc1ccccc1F (stereo not drawn)	0	4	0	-9	6
CCc1ccc(OCC(=O)NCc2nc(-c3cccc(C)c3)no2)c(Br)c1	-1	-2	38*	8	18
COC(=O)c1ccc(NC(=O)Cn2nc(C)c3ccccc3c2=O)cc1	0	0	12	-9	0
C/C(=N\NC(=O)c1cc(-c2cccc(OC(C)C)c2)nc2ccccc12)c1cccnc1	1	-10	2	-43*	-7
O=C(COC(=O)COc1ccccc1[N+](=O)[O-])Nc1ccccc1Br	0	4	5	-43*	2
Cc1ccc(Cl)cc1Nc1nc2ccccc2c2nncn12	0	-3	-1	9	10
COCCCNc1nc2c(S(=O)(=O)c3ccccc3)nnn2c2ccc(Cl)cc12	0	-4	1	-16	-5
COc1ccc(C(=O)Nc2ccc3c(c2)nc(CCNC(C)=O)n3C)cc1	1	1	3	-5	31*
CCNC(=S)Nc1ccc(Cl)c([N+](=O)[O-])c1	1	-7	20	-39*	1
CCn1ccc2cc(S(=O)(=O)N3CCCN(C(=O)Nc4ccc(C)c(F)c4)CC3)ccc21	0	-3	2	-31*	-9
CCN(c1ccccc1)S(=O)(=O)c1ccc(OCc2c(C)noc2C)cc1	1	-7	16	-32*	-1
COc1cccc(-c2cn3c(n2)sc2cc(C(=O)NCc4ccccc4F)ccc23)c1	0	-1	-2	-6	-7
CC(C)(C)c1cc(NC(=O)CSc2nnc(N)s2)n(-c2ccccc2)n1	0	4	3	-35*	0
CCOc1ccc(NC(=O)CSc2oc(-c3ccc(C)cc3)nc2S(=O)(=O)c2ccc(C)cc2)cc1	0	0	44*	15	8
Cc1ccc(C2=NN(C(=O)CSc3nnnn3C)C(c3ccco3)C2)cc1 (stereo not drawn)	0	x	1	1	0
SMILES	TRHR ag	D1 potentiator	D1 ag	D1 antagonist	TRHR PAM
CCOC(=O)CSc1nc(-c2ccc(F)cc2)cc(C(F)(F)F)c1C#N	3	-9	9	-19	6
O=C(Cn1cnc2ccccc2c1=O)c1ccc(Cl)cc1	-1	-3	2	-42*	-7
COc1ccc(OC)c(NC(=O)COC(=O)c2ccc(S(=O)(=O)N3CCOCC3)cc2)c1	-1	14	2	-51*	11
O=C(NCCCCCCNC(=O)c1ccccc1O)c1ccccc1O	-1	-7	29	-42*	10
Cc1ccc2onc(CC(=O)Nc3ccc(C(C)C)cc3)c2c1	0	-4	0	-74*	-6
CCOc1ccccc1-c1nnc(SCc2ccc(Cl)cc2)o1	-2	4	61*	-29	4
O=C1S/C(=C\c2ccc(N3CCOCC3)o2)C(=O)N1Cc1ccc(F)cc1	22	-6	42*	9	-5
COc1ccc(CN2CCN(c3ncnc4sc5c(c34)CC(C)CC5)CC2)cc1F (stereo not drawn)	0	-1	-2	18	1
CN1C(C(=O)c2ccccc2)=C(NC(=O)c2ccccc2Br)c2ccccc2S1(=O)=O	0	0	-1	-5	-8
COc1ccc(CC(=O)NC(C)CCc2ccccc2)cc1OC (stereo not drawn)	-1	1	11	13	-6
CN(CC(=O)NCc1ccccc1)CC(=O)Nc1ccc(Cl)c(C(F)(F)F)c1	2	x	64*	13	5
Cc1ccc(-n2ncc(C(=O)Nc3ccc4c(c3)OCO4)c2C2CCN(C(=O)OC(C)(C)C)CC2)cc1	0	-2	0	-2	3
CC(C)S(=O)(=O)c1csc(NC(=O)Nc2cccc([N+](=O)[O-])c2)c1Cl	0	-9	20	-33*	-9
COC(=O)c1cc2sccc2n1Cc1c(C)cc(C)cc1C	0	4	0	19	4
O=c1c(Oc2ccccc2Br)c(C(F)(F)F)oc2c(CN3CCCC3)c(O)ccc12	1	8	0	15	32*
CC(=O)c1ccc(NC(=O)COc2ccccc2C(=O)Nc2ccccc2)cc1	1	-11	7	-61*	-2
Cc1ccnc2nc(C(=O)OCCOc3ccc(Cl)cc3)nn12	0	-4	7	-37*	3
COc1cccc(NC(=O)COc2ccc(C(=S)N3CCN(C)CC3)cc2OC)c1	1	-1	8	-31*	0
